# According to the supplement of paper PMC5662767:
# Where a name gives a salt, the structure may show the parent alone.
# Test system: Drosophila S2 cl14 SmoIP sensor cells
# Test: normalized SmoIP GFP fluorescence (untreated unstimulated = 0%, untreated Hh-stimulated = 100%); higher = more Smo activation sensor fluorescence
# Conditions: stimulation: Hh conditioned medium (+Hh); compound concentration: 2 uM; 24 h
# 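Also: flow cytometry read-out as median GFP intensity of gated cells, compounds added 30 min before Hh-conditioned or mock medium, mock-treated cells serving as unstimulated baseline.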
row,Structure (SMILES),normalized SmoIP GFP fluorescence
1,CC(C)C[C@H](NC(=O)[C@H]1O[C@@H]1C(=O)O)C(=O)NCCCCN=C(N)N,129%
2,Cn1c(=O)n(-c2ccc(C(C)(C)C#N)cc2)c2c3cc(-c4cnc5ccccc5c4)ccc3ncc21,113%
3,Cn1cnc(N)c2ncnc1-2 [3-methyladenine],111%
4,COC(=O)[C@]12CCC(C)(C)C[C@H]1[C@H]1C(=O)C=C3[C@@]4(C)C=C(C#N)C(=O)C(C)(C)[C@@H]4CC[C@@]3(C)[C@]1(C)CC2 [bardoxolone-methyl],102%
5,CCS(=O)(=O)Nc1ccc2c(c1)/C(=C(/Nc1ccc(CN3CCCCC3)cc1)c1ccccc1)C(=O)N2 [Hesperadin],94.8%
6,O=c1sn(-c2cccc3ccccc23)c(=O)n1Cc1ccccc1 [tideglusib],101%
7,CCOc1nc2cccc(C(=O)O)c2n1Cc1ccc(-c2ccccc2-c2noc(=O)[nH]2)cc1 [azilsartan-tak-536],104%
8,CNC(=O)c1nn(C)c2c1C(C)(C)Cc1cnc(Nc3ccc(N4CCN(C)CC4)cc3)nc1-2,107%
9,CCOC(=O)c1ncn2c1CN(C)C(=O)c1cc(F)ccc1-2 [Flumazenil],110%
10,O=C(Oc1cc(S(=O)(=O)c2ccccc2)ccc1[N+](=O)[O-])c1ccc(Cl)cc1,146%
11,CNC(=O)c1cccc(-c2ccc3c(N4CCOC[C@@H]4C)nc(N4CCOC[C@@H]4C)nc3n2)c1,65.7%
12,O=C(N/N=C/c1ccc(O)c(O)c1)c1cc2ccccc2cc1O [dynasore],129%
13,NC(=O)c1cnc(N[C@@H]2CCCC[C@@H]2N)nc1Nc1cccc(-n2nccn2)c1,166%
14,C[C@H]1c2cccc(O)c2C(=O)C2=C(O)[C@]3(O)C(=O)C(C(N)=O)=C(O)[C@@H](N(C)C)[C@@H]3[C@@H](O)[C@@H]21 [doxycycline-hcl],101%
15,NC(=O)c1ncn([C@@H]2O[C@H](CO)[C@@H](O)[C@H]2O)c1N [Acadesine],127%
16,NC12CC3CC(CC(C3)C1)C2 [Amantadine-hydrochloride(Symmetrel)],110%
17,O=C1c2ccc(Nc3ccc(F)cc3F)cc2CCc2ccc(OC[C@H](O)CO)cc21 [skepinone-l],101%
18,COc1cc(OC)c(/C=C/S(=O)(=O)Cc2ccc(OC)c(NCC(=O)O)c2)c(OC)c1,79.7%
19,CCCCOc1ccc(CC(=O)NO)cc1 [bufexamac],98.6%

row,Structure (SMILES),normalized SmoIP GFP fluorescence
1,Oc1cc(O)c(Cl)cn1 [gimeracil],107%
2,C[C@H]1[C@H](C)CC[C@]2(C(=O)O)CC[C@]3(C)C(=CC[C@@H]4[C@@]5(C)C[C@@H](O)[C@H](O)[C@@](C)(CO)[C@@H]5CC[C@]43C)[C@H]12 [Asiatic-acid],143%
3,CC1(C)CNc2cc(NC(=O)c3cccnc3NCc3ccncc3)ccc21 [Motesanib-Diphosphate],136%
4,C=CC(=O)Nc1ccc2ncnc(Nc3ccc(OCc4cccc(F)c4)c(Cl)c3)c2c1,99.1%
5,Cc1ccccc1C(=O)Nc1ccc(C(=O)N2CCCC(N(C)C)c3ccccc32)cc1 (stereo unspecified) [mozavaptan],105%
6,O=C1CN2Cc3c(ccc(Cl)c3Cl)N=C2N1 [anagrelide-hydrochloride],108%
7,CCCCc1nc2cc(/C=C/C(=O)NO)ccc2n1CCN(CC)CC,208%
8,CC[C@@]1(O)C(=O)OCc2c1cc1n(c2=O)Cc2cc3c(CN(C)C)c(O)ccc3nc2-1 [Topotecan-Hydrochloride],110%
9,Cc1cccc(-c2nn3c(c2-c2ccnc4ccc(C(N)=O)cc24)CCC3)n1,110%
10,COc1cc2ncnc(Sc3nnc(C)s3)c2cc1OC [sklb1002],107%
11,COc1cc2ncnc(Nc3ccc(O)c(Br)c3)c2cc1OC,112%
12,O=C(NOCC(O)CO)c1cc(Br)c(F)c(F)c1Nc1ccc(I)cc1F (stereo unspecified),132%
13,O=C(Nc1ccccc1Br)N[C@@H]1CCN(c2ccc(C(F)(F)F)cn2)C1,137%
14,Cc1cc(C)c2c(c1)[C@@H](N(Cc1cc(C(F)(F)F)cc(C(F)(F)F)c1)c1nnn(C)n1)CCCN2CC1CCC(C(=O)O)CC1 (stereo partly specified),105%
15,O=C(O)/C=C/c1ccc(Cn2ccnc2)cc1 [Ozagrel],116%
16,NC(=O)Nc1sc(-c2ccc(F)cc2)cc1C(N)=O [tpca-1],106%
17,O=C(O)Cn1nnc(-c2cc(N3CCC(Oc4cc(F)ccc4Br)CC3)no2)n1,80.4%
18,Oc1ccc(-c2nc(-c3ccc(F)cc3)c(-c3ccncc3)[nH]2)cc1,99.3%
19,CC(C)C[C@H](NC(=O)CNC(=O)c1cc(Cl)ccc1Cl)B(O)O,82.1%

# Same assay, conditions: stimulation: mock conditioned medium (-Hh); compound concentration: 2 uM; 24 h
row,Structure (SMILES),normalized SmoIP GFP fluorescence
1,CC(C)C[C@H](NC(=O)[C@H]1O[C@@H]1C(=O)O)C(=O)NCCCCN=C(N)N,-3.72%
2,Cn1c(=O)n(-c2ccc(C(C)(C)C#N)cc2)c2c3cc(-c4cnc5ccccc5c4)ccc3ncc21,-5.01%
3,Cn1cnc(N)c2ncnc1-2 [3-methyladenine],-4.89%
4,COC(=O)[C@]12CCC(C)(C)C[C@H]1[C@H]1C(=O)C=C3[C@@]4(C)C=C(C#N)C(=O)C(C)(C)[C@@H]4CC[C@@]3(C)[C@]1(C)CC2 [bardoxolone-methyl],0.986%
5,CCS(=O)(=O)Nc1ccc2c(c1)/C(=C(/Nc1ccc(CN3CCCCC3)cc1)c1ccccc1)C(=O)N2 [Hesperadin],12.7%
6,O=c1sn(-c2cccc3ccccc23)c(=O)n1Cc1ccccc1 [tideglusib],-0.264%
7,CCOc1nc2cccc(C(=O)O)c2n1Cc1ccc(-c2ccccc2-c2noc(=O)[nH]2)cc1 [azilsartan-tak-536],-4.7%
8,CNC(=O)c1nn(C)c2c1C(C)(C)Cc1cnc(Nc3ccc(N4CCN(C)CC4)cc3)nc1-2,-11.7%
9,CCOC(=O)c1ncn2c1CN(C)C(=O)c1cc(F)ccc1-2 [Flumazenil],1.57%
10,O=C(Oc1cc(S(=O)(=O)c2ccccc2)ccc1[N+](=O)[O-])c1ccc(Cl)cc1,7.6%
11,CNC(=O)c1cccc(-c2ccc3c(N4CCOC[C@@H]4C)nc(N4CCOC[C@@H]4C)nc3n2)c1,-4.47%
12,O=C(N/N=C/c1ccc(O)c(O)c1)c1cc2ccccc2cc1O [dynasore],1.24%
13,NC(=O)c1cnc(N[C@@H]2CCCC[C@@H]2N)nc1Nc1cccc(-n2nccn2)c1,24.4%
14,C[C@H]1c2cccc(O)c2C(=O)C2=C(O)[C@]3(O)C(=O)C(C(N)=O)=C(O)[C@@H](N(C)C)[C@@H]3[C@@H](O)[C@@H]21 [doxycycline-hcl],-1.63%
15,NC(=O)c1ncn([C@@H]2O[C@H](CO)[C@@H](O)[C@H]2O)c1N [Acadesine],-15.4%
16,NC12CC3CC(CC(C3)C1)C2 [Amantadine-hydrochloride(Symmetrel)],-4.08%
17,O=C1c2ccc(Nc3ccc(F)cc3F)cc2CCc2ccc(OC[C@H](O)CO)cc21 [skepinone-l],-4.13%
18,COc1cc(OC)c(/C=C/S(=O)(=O)Cc2ccc(OC)c(NCC(=O)O)c2)c(OC)c1,-1.34%
19,CCCCOc1ccc(CC(=O)NO)cc1 [bufexamac],-3.05%

row,Structure (SMILES),normalized SmoIP GFP fluorescence
1,Oc1cc(O)c(Cl)cn1 [gimeracil],-6.97%
2,C[C@H]1[C@H](C)CC[C@]2(C(=O)O)CC[C@]3(C)C(=CC[C@@H]4[C@@]5(C)C[C@@H](O)[C@H](O)[C@@](C)(CO)[C@@H]5CC[C@]43C)[C@H]12 [Asiatic-acid],-15.4%
3,CC1(C)CNc2cc(NC(=O)c3cccnc3NCc3ccncc3)ccc21 [Motesanib-Diphosphate],43.3%
4,C=CC(=O)Nc1ccc2ncnc(Nc3ccc(OCc4cccc(F)c4)c(Cl)c3)c2c1,-15.8%
5,Cc1ccccc1C(=O)Nc1ccc(C(=O)N2CCCC(N(C)C)c3ccccc32)cc1 (stereo unspecified) [mozavaptan],-2.08%
6,O=C1CN2Cc3c(ccc(Cl)c3Cl)N=C2N1 [anagrelide-hydrochloride],-2.31%
7,CCCCc1nc2cc(/C=C/C(=O)NO)ccc2n1CCN(CC)CC,34.2%
8,CC[C@@]1(O)C(=O)OCc2c1cc1n(c2=O)Cc2cc3c(CN(C)C)c(O)ccc3nc2-1 [Topotecan-Hydrochloride],15.7%
9,Cc1cccc(-c2nn3c(c2-c2ccnc4ccc(C(N)=O)cc24)CCC3)n1,-15.4%
10,COc1cc2ncnc(Sc3nnc(C)s3)c2cc1OC [sklb1002],-0.491%
11,COc1cc2ncnc(Nc3ccc(O)c(Br)c3)c2cc1OC,-2.31%
12,O=C(NOCC(O)CO)c1cc(Br)c(F)c(F)c1Nc1ccc(I)cc1F (stereo unspecified),16.8%
13,O=C(Nc1ccccc1Br)N[C@@H]1CCN(c2ccc(C(F)(F)F)cn2)C1,-2.82%
14,Cc1cc(C)c2c(c1)[C@@H](N(Cc1cc(C(F)(F)F)cc(C(F)(F)F)c1)c1nnn(C)n1)CCCN2CC1CCC(C(=O)O)CC1 (stereo partly specified),-5.15%
15,O=C(O)/C=C/c1ccc(Cn2ccnc2)cc1 [Ozagrel],-2.46%
16,NC(=O)Nc1sc(-c2ccc(F)cc2)cc1C(N)=O [tpca-1],-3.79%
17,O=C(O)Cn1nnc(-c2cc(N3CCC(Oc4cc(F)ccc4Br)CC3)no2)n1,13.3%
18,Oc1ccc(-c2nc(-c3ccc(F)cc3)c(-c3ccncc3)[nH]2)cc1,-1.34%
19,CC(C)C[C@H](NC(=O)CNC(=O)c1cc(Cl)ccc1Cl)B(O)O,26%
